Screening data from PubChem BioAssay.
Pf Dd2 growth = Plasmodium falciparum Dd2 growth inhibition | Potency, µM (series often up to 28.9 µM), for the others: at the highest dose activity, negative = inhibition, hits mostly inhibitors | actives 4.3% (n = 120,000) | P. falciparum Dd2 growth, SYBR Green, 72 h | AID 1347417; active = well fitted inhibition curve with a large enough effect;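 note: plate controls were DMSO vehicle for no effect and reference drug for full effect; nearly all actives have a fitted effect of over 65% in size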
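Readout: SYBR Green fluorescence, 485 nm excitation, 535 nm emission, after ~16 h lysis at 37C. Before that, Dd2-infected red cells (2.5% hematocrit) grew 72 h with compound, 29 uM top final concentration.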
* hit, by the source's call; i = inactive; [ ] = remark or other dose. Shown is part of a subset that was picked to be rich in hits. Potency is the fitted concentration of half-maximal effect.

SMILES	Pf Dd2 growth
COc1ccc(-c2nn(C)c3sc(C(=O)Nc4cccc(F)c4)cc23)cc1OC	2.51µM*
COc1ccc(CCNC(=O)CCCn2c(=O)c3ccccc3n(CC(=O)Nc3cc(Cl)ccc3C)c2=O)cc1OC	-3.8%
O=C1c2c(nc(CNc3ccc(OC(F)(F)F)cc3)n2Cc2ccccc2)NCCN1CCN1CCOCC1	5.01µM*
COC[C@@H](N)C(=O)N1C[C@@H]2C[C@H]1C(=O)N2c1cc(-c2ccccc2)ccc1OC	-8.8%
Cc1c(C(=O)N2CC[C@@](O)(C3CCOCC3)[C@H](C)C2)n(C)c2c(C)cccc12	-4.9%
N#Cc1ccc(CN2CC(Oc3ccc4c(c3)OCO4)C2)cc1	i
COCC1CN(C(=O)N(C)C)CC12CCNCC2 (stereo not drawn)	22.3%
O=C(O)c1ccc(CN2Cc3[nH]cnc3C[C@H]2c2nc(-c3cccc([N+](=O)[O-])c3)no2)cc1	-5.5%
Cc1ccc(C(=O)N2CCn3c(nnc3[C@@H]3C[C@@H](O)CN3Cc3ccccc3)C2)cn1	2.9%
CCOc1ccc(NC(=O)c2c(NCc3cccnc3)sc3c2CCCC3)cc1	12.6µM*
CC(C)CN1CCN(C(=O)C2CCCN(S(=O)(=O)c3ccccc3)CCC(=O)NCC2)CC1 (stereo not drawn)	-7.4%
COC(=O)[C@@H](C)NC(=O)[C@H]1CN(S(=O)(=O)c2ccccc2)CCN1S(=O)(=O)c1ccccc1	-8.2%
COc1ccccc1Cc1nc2ccccc2nc1SCC(=O)N1CCCCC1	-6.3%
CCOCCOC1CCN(C(=O)C2(S(=O)(=O)c3ccc(Cl)cc3)CC2)CC1	i
O=C(NCC1CC1)c1cccc(OC2CN(Cc3ccc(OC(F)(F)F)cc3)C2)c1	8.91µM*
Cc1ccccc1S(=O)(=O)N1CCCC(CCC(=O)NC2CCCCCC2)C1 (stereo not drawn)	-23.4%
COC(=O)c1cccc(C(=O)N2CCC(Cc3nc(-c4cnccn4)no3)CC2)c1	i
Cc1cccc(N2C(=O)CSC23C(=O)N(C)c2ccccc23)c1 (stereo not drawn)	i
O=C1NCCCCCCN(S(=O)(=O)c2ccc3c(c2)OCCO3)[C@H]2CCC[C@@H]12	-1.6%
CSCC(=O)N1C[C@@H](NC(=O)Nc2cccc(SC)c2)C[C@H]1C(=O)N(C)CC(N)=O	-12.6%
Cc1cc(Cl)ccc1OCCN1CCN(CC2(O)CCCNC2)CC1 (stereo not drawn)	8.91µM*
O=S(=O)(Cc1ccc(F)cc1)N1CCC(C2CCNC2)CC1 (stereo not drawn)	-1.7%
CCOC(=O)c1c(C)sc(-c2c(-c3ccc(OC)c(F)c3)[nH]c3c2c(=O)[nH]c(=O)n3C)c1O	428.2%[5.79 µM]
COCCCNC(=O)N1CCCC(c2[nH]ccc2C(N)=O)C1 (stereo not drawn)	17.3%
CCN(CC)C(=O)[C@@H]1C[C@H](n2cc(-c3cccc(OC)c3)nn2)CN1	-12.9%
SMILES	Pf Dd2 growth
Cc1cc(C(=O)N2CCC3(CC2)NCc2ccccc2-n2ccnc23)nn1C	-10.1%[5.79 µM]
CC(=O)NC1(C)CN(Cc2ccc(-c3cccc(F)c3)s2)C1	-22.3%[44.1 µM]
CC(=O)N1CC2(Cc3ccccc31)CN(C(=O)NC1CCCC1)C2	4.3%[44.1 µM]
CCCS(=O)(=O)Nc1ccc(=O)n2c1[C@@H]1C[C@@H](CN(C(=O)Nc3ccc(OC)cc3)C1)C2	24.6%
O=C1COc2ccc(Nc3ccccc3)nc2CN1CCOc1ccccc1	-8.9%[44.1 µM]
C[C@@H](NC(=O)C[C@@H]1c2nc(NC(=O)CC(C)(C)C)sc2C[C@@H]2[C@](C)(CO)[C@H](O)CC[C@]21C)c1ccccc1	11.2µM*
CCCC1=Nc2cc(C(=O)NCCCN(CC)CC)ccc2Sc2ccccc21	-7.6%
O=C1NCCCCCCN(Cc2ccncc2)[C@@H]2CN(C3CCC3)CC[C@H]12	13.3%
Cc1ccc([C@H]2C[C@@H](O)[C@@H](O)[C@@H]2N2CCCCC2)cc1	-14.2%[44.1 µM]
COC1C(=O)N(C2CCN(C(=O)Cc3cccnc3)CC2)C12CCOCC2 (stereo not drawn)	11.8%
CC1=C[C@@H](CNC(=O)c2cnccn2)[C@H](C(C)C)C[C@H]1Cc1nnc(-c2ccccc2F)o1	-5.7%
CCN1c2cc(C(=O)Nc3ccc(Br)c(C)c3)ccc2C(=O)N2CCCCC21 (stereo not drawn)	5.62µM*
Cn1cnc(S(=O)(=O)N2CCCN(C(=O)c3ccco3)CCNC(=O)CC2c2ccccc2)c1 (stereo not drawn)	i
c1cnc2nc(-c3c[nH]c4ccccc34)[nH]c2c1	-11.0%[44.1 µM]
O[C@H]1COCCN(C2CCOCC2)C1	-2.1%[76.6 µM]
CCC(C)c1ccc(OCC(=O)Nc2cccc(-c3nc4ncccc4o3)c2)cc1 (stereo not drawn)	2.51µM*
COc1ccc(Cn2ccc3nc(C)c(C(=O)N4CCN(c5cccc(OC)c5)CC4)cc3c2=O)cc1	12.6µM*
Cc1cccc(NC(=O)c2ccc3c(c2)N(C)C2CCCCCN2C3=O)c1 (stereo not drawn)	i
c1ccc(C(c2ccccc2)N2CCN(Cc3nc(-c4ccccn4)no3)CC2)cc1	-5.3%
CCc1cccc(CC)c1NC(=O)c1ccc2c(c1)CCN2S(=O)(=O)c1ccccc1	7.2%
COc1ccc(Cn2c3c(c(=O)n2Cc2ccccc2)CCN(C(=O)c2ccnn2C)C3)cc1	18.3%
COc1ccccc1CNC(=O)c1cc2cn(C3CC3)cc2s1	i
CCC(=O)N1CCc2cc(Br)cc(S(=O)(=O)CCC(=O)Nc3cccc(CC)c3)c21	i
O=C(N1CCN(Cc2ccccc2)CC(O)C1)C1(N2CCCC2)CCCC1 (stereo not drawn)	4.47µM*
O=C1Cc2c(-c3ccccc3Cl)n[nH]c2CN1Cc1ccccc1	7.1%[44.1 µM]
SMILES	Pf Dd2 growth
CCOC(=O)c1nc(Nc2ccc(Cl)cc2)c2c(C)noc2n1	16.7%
CN1Cc2ncnc(N3CCOCC3)c2CN(C2CCCCC2)C1=O	1.2%[44.1 µM]
CNC(=O)c1noc([C@@H]2CC(F)(F)CN2Cc2cccn2C)n1	-2.3%
COc1ccc([C@H]2C[C@@H](O)[C@@H](O)[C@@H]2NCc2ccccc2)cc1	-0.6%[44.1 µM]
OC1(Cn2ccnc2)CCN(c2nccc(-c3cccnc3)n2)CC1	-12.3%
COCCC(=O)N1CCC(N2C(=O)CCC2C(=O)NCc2ccccc2)CC1 (stereo not drawn)	-3.9%
COc1ccc2c(c1)CN(C(=O)C1CC1)CC[C@H]1COC(=O)N21	i
COc1ccc(C(Nc2ccccn2)c2ccc3ccc(C)nc3c2O)cc1C (stereo not drawn)	21.1%
Cc1ccc(C(=O)N2CCC[C@H]2c2nc(-c3ccccc3)no2)cc1C	-9.5%
CN(Cc1ccccc1)Cc1cc(C[C@H]2CNCC[C@H]2CC(=O)NC2CCCCC2)no1	i
COc1ccc(NC(=O)c2c(NC(=O)c3ccncc3)sc3c2CCC(C(C)(C)C)C3)cc1 (stereo not drawn)	57.9%
COc1ccccc1-c1cnc2n[nH]c(-c3ccccc3)c2n1	i
CC[C@H]1CN(C(=O)Nc2cccc(OC)c2)CC[C@H]1CC(=O)NCc1ccccc1	12.6µM*
COc1ccc(-c2nc(C(C)C)nc3c2CCN(C(=O)Nc2ccccc2)CC3)cc1	5.01µM*
CCCNC(=O)N(C1CCOCC1)C1CCN(C(=O)c2ccc3ncccc3c2)CC1	164.4%
CCC(CC)NCc1cccnc1Oc1ccccc1	12.6µM*
CN(Cc1csc(-c2ccccc2)n1)C(=O)CN1CCOC1=O	-5.1%
CCN1C(=O)c2ccccc2S(=O)c2ccc(C(=O)N3CCN(c4cc(Cl)ccc4C)CC3)cc21 (stereo not drawn)	8.91µM*
COc1ccc(CN2CCNC(=O)C2CC(=O)N2CCCC2)c(C)c1C (stereo not drawn)	10.7%
O[C@H]1[C@H](NCc2ccccn2)[C@H]2CO[C@H](O2)[C@@H]1N1CCC(Cc2ccccc2)CC1	-19.2%[44.1 µM]
